Experimental data reported in PubChem BioAssay AID1259397 (Fisher Drug Discovery Resource Center, 2018).
Where “and” joins values, the source holds several entries; their conditions need not be identical. Equal values may be shown once. Screen size: about 130,000 compounds; about 230 (0.18%) were called active.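 The calls were made as follows: active = inhibition of cGAS enzyme activity at or above 60%; inactive = the rest.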 Only a selection was taken, and actives are over-represented in it overall. A structure can be active in one record and inactive in another.

These molecules were tested against Cyclic GMP-AMP synthase (Mus musculus) (UniProt Q8C6L5) (assay: inhibitors of Mus musculus cyclic GMP-AMP synthase, initial high-throughput assay, cell-free, RapidFire MS (AID 1259397;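 also: enzyme stimulated by 45 bp dsDNA with ATP and GTP substrates; cGAMP share of summed cGAMP plus half ATP and half GTP signals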)). Details: recombinant mouse cGAS, cGAMP by RapidFire MS; at 12.5 µM; stronger effect = higher value.
Sequence of Cyclic GMP-AMP synthase (Mus musculus) (Q8C6L5 whole entry, looked up): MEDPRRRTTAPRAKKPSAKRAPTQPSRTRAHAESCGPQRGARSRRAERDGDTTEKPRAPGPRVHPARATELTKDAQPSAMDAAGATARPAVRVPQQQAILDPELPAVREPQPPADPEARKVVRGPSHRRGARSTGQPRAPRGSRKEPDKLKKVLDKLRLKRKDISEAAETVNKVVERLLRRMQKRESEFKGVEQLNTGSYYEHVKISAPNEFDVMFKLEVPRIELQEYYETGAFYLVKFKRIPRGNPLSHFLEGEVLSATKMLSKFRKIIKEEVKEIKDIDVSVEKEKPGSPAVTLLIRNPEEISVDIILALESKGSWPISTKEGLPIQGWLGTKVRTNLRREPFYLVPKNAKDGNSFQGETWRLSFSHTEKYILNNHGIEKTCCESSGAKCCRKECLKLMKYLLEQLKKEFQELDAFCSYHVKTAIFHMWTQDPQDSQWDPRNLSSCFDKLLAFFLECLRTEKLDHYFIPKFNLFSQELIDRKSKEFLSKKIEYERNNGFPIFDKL

Compound | inhibition
COC(=O)c1ccc(-c2nc(CN3CCN(C(=O)c4cccc(OC)c4)CC3)c(C)o2)cc1 | -3.22% (inactive)
Cc1ccc(C(=O)N2CCCC(C(=O)NC3C4CCc5ccccc5C43)C2)cc1 (configuration not stated) | -4.85% (inactive)
Fc1ccc(-c2[nH]ncc2CNCc2ccc(OC(F)(F)F)cc2)c(F)c1 | -8.38% (inactive)
CS(=O)(=O)c1ccc(CN2CCN3C(C(=O)N4CCOCC4)=COC3=NC2=O)cc1 | 62.5% (active)
C=CCN(CC=C)C(=O)CSc1nc2scc(-c3ccc(F)cc3)c2c(=O)n1C | 11.1% (inactive)
Cc1ccc(-c2nc(CCNC(=O)c3cccc(C)c3)cs2)cc1 | 5.19% (inactive)
COc1ccc(OC)c(NC(=O)C(C)N2CCN(Cc3ccc(Cl)s3)CC2)c1 (configuration not stated) | -4.59% (inactive)
C=CCNC(=O)c1cccnc1-c1ccc(OC)c2ncccc12 | -6.67% (inactive)
Cc1ccc(OCc2nc(C(=O)NC3CC(C)(C)NC(C)(C)C3)cs2)cc1 | -17.3% (inactive)
CCC(N)(C(=O)OC)c1ccccc1 (configuration not stated) | -5.42% (inactive)
CC(CCS(C)=O)NC(=O)Nc1ncc(-c2ccccc2)s1 (configuration not stated) | -2.71% (inactive)
CCn1nc(C(=O)NNC(=O)c2c(C)noc2C)c2ccccc2c1=O | -0.0832% (inactive)
COc1ccc(NC(=O)CCC2CCN(Cc3ccc(SC)cc3)CC2)c(OC)c1 | -5.25% (inactive)
O=S(=O)(c1ccc2c(c1)OCCCO2)N1CCCC(c2nc3ccccc3s2)C1 (configuration not stated) | 10% (inactive)
O=C1NC(=S)SC1=Cc1ccccc1F | 62.6% (active)
O=C1N(CCCc2ccccc2)CCCC12CCN(c1cnccn1)C2 (configuration not stated) | -11% (inactive)
COc1ccc(-n2c(C)nc3ccc(NC(=O)Nc4ccc(C)cc4C)cc3c2=O)cc1 | -11.4% (inactive)
COc1ccccc1OCCCOc1ccc(Cl)cc1Cl | -12.4% (inactive)
Cc1nc2ccc(C(=O)N3CCC4(CC3)Nc3ccccc3C(=O)N4CCO)cc2[nH]1 | -0.499% (inactive)
CC(N)=C(C#N)C(=O)COC(=O)C12CC3CC(CC(Br)(C3)C1)C2 | -14% (inactive)
O=S(=O)(c1ccc(Oc2nc(C(F)(F)F)nc3ccccc23)cc1)N1CCOCC1 | -25.2% (inactive)
CCOc1ccc2c(c1)C(C)CC(C)(C)N2C(=O)C1CCN(C(=O)C2CC2)CC1 (configuration not stated) | -7.85% (inactive)
CC(C)c1ccc2c(c1)CCCN2C(=O)CSC1CCS(=O)(=O)C1 (configuration not stated) | -7.34% (inactive)
CCCNc1nc2c(C)cccn2c(=O)c1C=C1SC(=S)N(CC(C)C)C1=O | -5.08% (inactive)

Compound | inhibition
CCc1ccc(C(=O)NNC(=S)Nc2sc(CC)cc2C(=O)OC)s1 | -2.22% (inactive)
CCn1ccnc1CN(C)C(=O)c1cc(COc2cccc3cnccc23)on1 | -1.51% (inactive) and -6.44% (inactive)
Cc1ccc(NC(=O)Cc2nc(-c3ccc4c(c3)CCO4)cs2)c(C)c1 | 4.73% (inactive)
Cc1c(C(=O)NCc2cccs2)sc(=O)n1Cc1ccccc1C(F)(F)F | -4.53% (inactive)
O=C(O)CCCc1ccccc1 | 0.216% (inactive) and -7.46% (inactive) and -8.15% (inactive)
Cc1cc(C)n(C(=O)C(C)n2cc([N+](=O)[O-])cn2)n1 (configuration not stated) | -19.7% (inactive)
C=CC[C@H]1CC(C)=C[C@H](CC=C)N1C(=O)c1cnc2cccc(C)n2c1=O | -2.04% (inactive)
COCCn1c(-c2cc(OC)ccc2OC)csc1=Nc1ccc(OC)cc1 | -17.5% (inactive)
Cc1cc2nc3c(=O)[nH]c(=O)nc-3n(C[C@H](O)[C@H](O)[C@H](O)CO)c2cc1C | 87.9% (active)
O=C(Nc1ccc(F)cc1)Nc1ccc(OC(F)F)cc1 | -13.8% (inactive)
COc1ccc(C2=CCN(C(=O)c3csc(NC(C)=O)n3)CC2)cc1 | -5.03% (inactive)
CCCN1C(=O)CCc2cc(NC(=O)COC)ccc21 | -1.31% (inactive)
CCCCN(CCCC)C(=O)c1[nH]c(C)c(C(C)=O)c1C | -6.21% (inactive)
Cc1cc(C)n(CCNC(=O)CN2CCN(c3ccc4c(c3)OCCO4)C2=O)n1 | -5.72% (inactive)
Cc1ccc(NS(=O)(=O)c2ccccc2C(F)(F)F)cc1C | -9.68% (inactive)
CCCN(C)CC1CCN(C(C)C(=O)Nc2ccc(C(F)(F)F)cc2)C1 (configuration not stated) | 93.9% (active)
CCNC(=O)c1cc(Cl)ccc1NS(=O)(=O)c1cn[nH]c1 | -6.14% (inactive)
Cc1nc2c(cnn2C(C)C)c(C)c1CCC(=O)NC1CCCC1 | -7.8% (inactive)
COc1cc(C)c(CN2CCN(C(=O)C3=COCCO3)CC2)cc1OC | 0.561% (inactive)
Cc1noc(C)c1C(=O)N1CCC1(C)C(=O)NS(=O)(=O)c1ccc(C#N)cc1 (configuration not stated) | -9.56% (inactive)
Oc1c(Cl)cc(Cl)c(Cl)c1Cc1c(O)c(Cl)cc(Cl)c1Cl | 92.7% (active) and 36.7% (inactive)
CCN(Cc1ccncc1)C(=O)C1CCC(=O)N(Cc2ccccn2)C1 (configuration not stated) | -3.05% (inactive)
Cc1c(C)c(C)c(C(=O)C2CCN(C(=O)CC3NC(=O)NC3=O)CC2)c(C)c1C (configuration not stated) | -1.46% (inactive)
